Source: PubChem BioAssay AID504894 (National Center for Advancing Translational Sciences (NCATS), 2011)
Screen size: about 330,000 compounds; fewer than 10 were called active. The list is a sample of the results. Unmarked numbers belong to inactive results. Calls follow the shape of the dose curve; as a rule, active = well fitted activation curve with a large enough effect; inconclusive = small, poorly fitted or top-dose-only effect, or another doubt; inactive = no such curve, though single readings can be large or run the other way. Square brackets hold non-standard residues; d marks the D form. Peptide text beside a SMILES is read from it. ξ: configuration not given here. Ac5c = NC1(C(=O)O)CCCC1; ξS = NC(CO)C(=O)O

Test: Activators of T cell receptors: qHTS campaign; also: % of control where 0% means no effect
Details: primary human leukocytes, anti-CD3, IL-2 HTRF, 48 h; series mostly up to 9.22 µM; activation of IL-2 secretion: at the top concentration
Source text: Normally activation of naive T cells requires two signals. 1. A signal through the T cell receptor (TCR) which provides antigen specificity to the response. 2. Signals through co-stimulatory molecules, which are necessary for proliferation, survival and cytokine production. In the absence of co-stimulatory signals T cells are not effectively activated, and may even be rendered anergic or unresponsive to subsequent signaling. This lack of costimulation has been shown in multiple model systems to be a major factor in the limited strength and effectiveness of anti-tumor T cell responses. The goal of this project is to identify small molecule compounds that will stimulate T cell activation in the presence of TCR signaling but in the absence of co-stimulatory signals, thereby allowing activation of naive T cells in the absence of co-stimulation. Identification of such compounds would have clear experimental and clinical applications in instances where desirable antigen-specific immune responses are not generated due to a lack of co-stimulation, for example in the generation of anti-tumor responses. In collaboration between the National Cancer Institute and NIH Chemical Genomics Center, a high-throughput amenable screen was developed to discover small molecules that co-stimulate and activate human T cell receptors. The screen will be carried out using a novel homogeneous time resolved fluorescence energy transfer (HTRF) assay to measure production of the cytokine IL-2 by activated T cells and will be tested against the NIH Molecular Libraries Small Molecule Repository (MLSMR). NIH Chemical Genomics Center [NCGC] NIH Molecular Libraries Probe Centers Network [MLPCN] MLPCN Grant: MH090820-01 Assay Submitter (PI): Richard Hodes, National Cancer Institute, NIH
Primary human leukocytes are incubated with a-CD3 beads and compounds for 48 hr. The amount of secreted IL-2 is then assayed with a HTRF IL-2 kit. The presence of IL-2 cytokine captures the detection reagents and brings the a-IL-2-K and a-IL-2-d2 into close proximity. Upon excitation with 320nm light, the europium cryptate is capable of transferring energy to acceptor molecules within close proximity, resulting in acceptor molecule emission at 665nm.

| SMILES | activation of IL-2 secretion |
| --- | --- |
| COc1ccc(S(=O)(=O)N2C[C@H]3CON(C)[C@H]3C[C@H]2c2cccc(Br)c2)cc1 | 0.192% |
| CC(C)c1cc(N=O)cc(C(C)C)c1O | 0.896% |
| COC(=O)CC(CC(=O)OC)n1cccc1 | 5.57% |
| CCOc1ccc(/C=C(/C#N)c2nnc(N3CCOCC3)n2-c2ccccc2)cc1OC | 14.1% |
| O=C(Cc1ccc(NC(=O)C2CCCN(C(=O)C3CCCCC3)C2)cc1)Nc1cccc(C(=O)N2CCCCC2)c1 (configuration not stated) | -6.51% |
| Cc1[nH]c(N)nc(=S)c1CCCNc1ccccc1 | -4.36% |
| CC(=NNC(=O)c1ccncc1)c1ccc(Cl)c(Cl)c1 | 0.449% |
| O=C(CCCCCCCC(=O)N1CCCCC1)N1CCCCC1 | 1.97% |
| NC(=O)C1(N2CCCC2)CCN(Cc2ccccc2)CC1 | -0.103% |
| CCOc1cc(C(=O)N(Cc2ccccc2)c2ccc(C)cc2)ccc1OCC(=O)N1CCOCC1 | -0.923% |
| CN(C(=O)c1ccc(NC(=O)Cc2cccc(NC(=O)C3CCN(C(=O)c4ccccc4)CC3)c2)cc1)C1CC1 | 0.0664% |
| COCC(=O)N(C)[C@H]1C[C@H]2c3cc(Oc4ccccc4C)ccc3CCN2C(=O)[C@H]1[C@H](C)O | 8.09% |
| CCN(CC)S(=O)(=O)c1cccc(NC(=O)c2ccc(S(=O)(=O)N3CCCC3)cc2)c1 | -28.5% |
| CCOC(=O)CCC(NC(=O)c1ccc(CNc2nc3cc(C(F)(F)F)ccc3nc2C(=O)OCC)cc1)C(=O)OCC (configuration not stated) | -0.383% |
| N#CC1(Nc2ccc(-c3ccc(Cl)cc3)cc2)CCCC1 | -4.8% |
| O=C(O)C(c1cccs1)C1(O)CCCCC1 (configuration not stated) | 3.18% |
| COc1ccccc1NC(=O)N(O)C1(C#N)CCCCC1 | -5.54% |
| CC(C)Cc1nnc(N)s1 | -2.99% |
| Cn1c(N)cc(=O)n(C)c1=S | 1.37% |
| CN1C(c2ccc(F)cc2)=CS/C1=C(/C#N)c1nnc2n1-c1ccccc1SC2 | 4.24% |
| COc1ccc2c(c1)c(=Cc1ccc(N(C)C)cc1)c1cc(-c3ccccc3)[n+](C)n12 | -1.83% |
| O=C(Nc1cccc(Br)c1)C1CC(=O)N(C2CCCC2)C1 (configuration not stated) | 7.06% |
| Cc1cc(OCCCC(=O)Nc2cc(S(=O)(=O)N3CCOCC3)ccc2N2CCOCC2)ccc1Cl | -1.39% |
| Cc1cc(NC(=O)C(C)SCC(=O)Nc2cccc(S(=O)(=O)N3CCCCCC3)c2)no1 (configuration not stated) | 0.672% |
| Oc1ccc(-c2nc3ccccc3nc2-c2ccc(O)cc2O)c(O)c1 | -0.514% |

| SMILES | activation of IL-2 secretion |
| --- | --- |
| CSCCC(NS(=O)(=O)c1ccc(C)cc1)C(=O)N(C)CC(=O)Nc1ccccc1Br (configuration not stated) | -0.958% |
| CCCCN1CC(COc2ccccc2)Oc2cccc(F)c2S1(=O)=O (configuration not stated) | 4.26% |
| CC(C)=CCc1ccc(O)c(=O)cc1C(C)C | 12.1% |
| CC1(C)C(=O)CCC2(C)C1=CCC1C2C(=O)CC2(C)C1CCC2(O)C(=O)CO (configuration not stated) | 0.234% |
| COC1=CC(=O)OC(C)(c2ccccc2)C1 (configuration not stated) | -3.37% |
| O=C(NCC1CCCCC1)NCC1CCCCC1 | -9.34% |
| Cc1ccc(NC(=O)C(C)OC(=O)C2CC3CCCC(C2)C3=O)cc1S(=O)(=O)N1CCOCC1 (configuration not stated) | 6.86% |
| COc1ccc(CNC(=O)COC(=O)C2=Cc3ccccc3OC2)cc1 | 0.823% |
| COC1C(CO)OC(n2cnc3c(=S)nc(N)[nH]c32)C1O (configuration not stated) | -2.7% |
| O=C(c1cccc(S(=O)(=O)N2CCCCCC2)c1)N1CCN(Cc2ccccc2)CC1 | 4.29% |
| O=C1NC(c2ccccc2)Cc2ccncc21 (configuration not stated) | 1.23% |
| CN1CCOC1c1ccc(C2OCCN2C)cc1 (configuration not stated) | 4% |
| CC1CCCN(C(=O)Cn2c(=O)oc3cc(S(=O)(=O)N4CCCCC4C)ccc32)C1 (configuration not stated) | 1.25% |
| O=C(Cc1ccc(NC(=O)C2CCCN(C(=O)CCc3ccccc3)C2)cc1)Nc1ccc(C(=O)N2CCOCC2)cc1 (configuration not stated) | 6.18% |
| CCOc1ccc(S(=O)(=O)N2CCN(C(=O)c3oc4ccccc4c3C)CC2)cc1 | -1.99% |
| CN(C(=O)c1cccc(NC(=O)Cc2ccc(NC(=O)C3CCN(C(=O)C4CCCCC4)CC3)cc2)c1)C1CCC1 | -2.83% |
| COc1cc2c(cc1OC)C1C(=O)c3cc(OS(C)(=O)=O)c(OC)cc3C1N(C)C2=O (configuration not stated) | 18% |
| Nc1cc(=O)n(Cc2ccccc2)c(=O)n1Cc1ccccc1 | 1.08% |
| c1ccc(CNc2ncnc3[nH]ncc23)cc1 | -0.266% |
| C[n+]1cccc(C(=O)O)c1 | -1.15% |
| O=S(=O)(Cc1ccc(Cl)cc1Cl)c1ccc(Cl)cc1 | -0.548% |
| CCOC(=O)[C@H]1[C@H]2COc3ccc(Br)cc3[C@@H]2N2C(=O)CN(C)C(=O)[C@@]12C | -0.578% |
| O=[N+]([O-])c1cccc(C=NN=Cc2ccccc2O)c1 | 3.44% |
| O=C(Nc1ccc2ccccc2c1[N+](=O)[O-])c1ccccc1 | 2.49% |
| COc1ccc(NS(=O)(=O)c2ccc(N3CCOCC3)c(NC(=O)/C=C/C(=O)O)c2)cc1 | -0.522% |

| SMILES | activation of IL-2 secretion |
| --- | --- |
| Cc1nc2ccc(N)nc2nc1C | 1.17% |
| CCOC(=O)C(CO)NC(=O)C1(NC(C)=O)CCCC1 (configuration not stated) (Ac-[Ac5c]-[ξS]-OEt) | -9.89% |
| COc1ccc(N=C2C=CC(=O)O2)cc1 | 2.72% |
| C/C(=N\Nc1ccc(Cl)nn1)c1ccccc1O | -4.92% |
| O=C(NNC(=O)c1ccc2ccccc2c1)c1ccc(Cl)cc1 | 3.64% |
| COC(=O)Cc1nc2c(N)nc(N)nc2[nH]c1=O | 2.41% |
| CC(C)OC(=O)c1ccc(NCc2cc(O)ccc2O)cc1Cl | -2.79% |
| Cc1cc([N+](=O)[O-])c(=O)[nH]c1C | -6.49% |
| O=C(O)c1ccc(NN=CC2=C(N3CCOCC3)/C(=C/c3ccccc3)CC2)cc1 | -1.53% |
| CCN1C[C@@H]2[C@@H]3C(=O)N(C)C(=O)[C@@H]3[C@](C)(C1=O)N2C(=O)c1ccccc1 | 1.71% |
| COc1ccc(Br)cc1/C=N/Nc1ccc(S(=O)(=O)Nc2ccccc2C(=O)O)cc1[N+](=O)[O-] | -1.12% |
| O=C(Nc1c[nH]c(=O)[nH]c1=O)OCc1ccccc1 | -1.09% |
| O=C(Nc1ccn(CCCNCc2ccc3[nH]ccc3c2)c(=O)n1)OCc1ccccc1 | 3.57% |
| CCCCNCCS(=O)(=O)NCc1ccccc1 | -4.58% |
| COc1ccc2nc(N3C(=O)C(O)=C(C(=O)c4ccco4)C3c3ccco3)sc2c1 (configuration not stated) | 1.73% |
| COc1ccc(C(CNC(=O)c2cccc(S(=O)(=O)Nc3ccc(Br)cc3)c2)N(C)C)cc1 (configuration not stated) | -9.63% |
| CCCCC(=O)NC(c1ccc(OC)c(OC)c1)c1ccc2cccnc2c1O (configuration not stated) | 3.02% |
| O=c1[nH]c(=S)[nH]c(O)c1/C=C1\C=Nc2ccccc21 | -2.5% |
| O=C(O)C1C2C=CC(O2)C1C(=O)Nc1ccccn1 (configuration not stated) | -9.44% |
| O=C(NCc1ccccc1)c1cccc(NC(=O)C2CCCCC2)c1 | 2.41% |
| O=C(NCCc1ccccc1)c1cccc(NC(=O)c2ccccc2)c1 | 1.8% |
| CCOc1ccc(CCNC(=O)COC(=O)C2CCN(S(=O)(=O)c3ccccc3)CC2)cc1OCC | 3.13% |
| COc1ccc(-c2ccc3c(c2)[C@@H]2C[C@H](N(C)S(=O)(=O)c4ccccc4)[C@H]([C@H](C)O)C(=O)N2CC3)cc1 | -1.04% |
| Oc1c(CN2CCOCC2)ccc(CN2CCOCC2)c1O | -4.54% |
| COc1ccc(C2NCCCC2c2ccccc2)cc1 (configuration not stated) | -1.89% |

| SMILES | activation of IL-2 secretion |
| --- | --- |
| O=C(NN=Cc1ccccc1)c1ccccc1 | 0.412% |
| CCC1(C)COC(c2ccc(OC)c(OC)c2)OC1 (configuration not stated) | 1.82% |
| Cc1ccccc1N1CCN(C(=O)c2cccnc2)CC1 | 5.77% |
| CSCCC(NC(=O)COc1ccccc1)C(=O)N1CCN(c2cccc(C(F)(F)F)c2)CC1 (configuration not stated) | -6.34% |
| O=S1(=O)CCOC[C@H](Cc2ccccc2)N1Cc1ccccc1Br | -2.37% |
| CC(Nc1ccc([N+](=O)[O-])cc1[N+](=O)[O-])c1ccccc1 (configuration not stated) | 3.61% |
| NN=C(NN=Cc1ccccc1)c1ccccc1 | 8.09% |
| Cn1c(=S)sc2ccc3ccccc3c21 | -8.56% |
| Nc1ncnc2c1cnn2C1CC(O)C(CO)O1 (configuration not stated) | 5.52% |
| COc1ccc(CS(=O)/C(Cl)=C(/Cl)C(=O)Nc2ccc(OC)nc2)cc1 (configuration not stated) | 3.3% |
| N=C1c2ccccc2-c2ccccc21 | 3.58% |
| C/C(=N\Nc1ccccc1)c1cccs1 | -2.99% |
| CCCCCCCCNS(=O)(=O)CCNC1CCCCC1 | -0.0999% |
| O=S1(=O)CSCS(=O)(=O)C1 | -5.1% |
| Cc1ccc(SCC(=O)N2CCN(c3ccc(F)cc3)CC2)cc1 | -7.83% |
| Cc1nc(Nc2ccccc2C)c2cnn(C)c2n1 | 2.43% |
| COc1ccc(NC(=O)/C(N=Nc2cccc(S(=O)(=O)Nc3ccc(SC(F)F)cc3)c2)=C(\C)O)cc1 | -4.11% |
| O=C1CC[C@@H]2CC3(C[C@@H]4CCN1[C@H]24)Nc1cc([N+](=O)[O-])ccc1NC3=NC1CCCCC1 (some centres not stated) | -5.47% |
| N#CC1=C(N)Oc2cc(N)ccc2C1c1ccccc1 (configuration not stated) | 4.31% |
| CN(CCc1ccccc1)C(=O)c1cccc(NC(=O)Cc2cccc(NC(=O)C3CCCN(C(=O)C4CCC4)C3)c2)c1 (configuration not stated) | -4.22% |
| COc1ccc(Nc2ccc3ccccc3c2)cc1 | 2.88% |
| COC1=NC2=NCCN2C(OC)=N1 | -0.648% |
